# From the supplement of paper PMC9801561
# ± gives the standard deviation of the averaged measurements.
# Tested on: Escherichia coli Nissle 1917
# Assay: area under OmniLog respiration curve over 48 h (OmniLog units x h); higher = more growth / nutrient utilisation; extreme values may be limits of the assay
# Details: nutrient role: C-Source, amine; incubation: 48 h, 37 °C
# 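For DuctApe activity index of respiration/growth curve (0 no growth to 9 maximum) in this document: biolog PM4 phosphorus and sulfur plates, tetrazolium violet dye reduction read in the OmniLog every 15 min, kinetic curves scored by DuctApe, each plate run in triplicate.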
row,SMILES,area under OmniLog respiration curve
1,"NCC(O)c1ccc(O)cc1 (racemic) [D,L-Octopamine]",6.75 ± 3.5
2,NCCc1ccccc1 [Phenylethylamine],5.51 ± 1.4
3,NCCc1ccc(O)cc1 [Tyramine],33 ± 46

# Same assay, conditions: nutrient role: sole nitrogen source (pyruvate carbon); incubation: 48 h, 37 °C
row,SMILES,area under OmniLog respiration curve
1,O=C1NC(=O)C(=O)C(=O)N1 [Alloxan],402 ± 390
2,NCCc1ccccc1 [b-Phenylethylamine],11.4 ± 12
3,CCN [Ethylamine],8.5 ± 6.5
4,CN [Methylamine],61 ± 97
5,NCCc1ccc(O)cc1 [Tyramine],35.9 ± 54

# Same assay, conditions: nutrient role: sole phosphorus source (pyruvate carbon); incubation: 48 h, 37 °C
row,SMILES,area under OmniLog respiration curve
1,OP(O)(=S)S [Dithiophosphate],9000 ± 660
2,OP(O)(O)=S [Thiophosphate],9350 ± 660
3,CCOP(=O)(OCC)OCC [Triethyl Phosphate],4.72
4,CN(CC(=O)O)C(=N)NP(=O)(O)O [Phosphocreatine],8760 ± 510
5,O=PO [Hypophosphite],2600 ± 590
6,NCCP(=O)(O)O [2-Aminoethyl Phosphonic acid],8180 ± 390

# Same assay, conditions: nutrient role: sole sulfur source (pyruvate carbon); incubation: 48 h, 37 °C
row,SMILES,area under OmniLog respiration curve
1,OP(O)(=S)S [Dithiophosphate],7150 ± 210
2,OP(O)(O)=S [Thiophosphate],6760 ± 260
3,CCSCCC(N)C(=O)O (racemic) [DL-Ethionine],286 ± 250

# Tested on: Escherichia coli Nissle 1917
# Assay: DuctApe activity index of respiration/growth curve (0 no growth to 9 maximum) (index 0-9); higher = more growth / nutrient utilisation, active = 3 or more; extreme values may be limits of the assay
# Details: nutrient role: C-Source, amine; incubation: 48 h, 37 °C
row,SMILES,DuctApe activity index
1,"NCC(O)c1ccc(O)cc1 (racemic) [D,L-Octopamine]",0 (inactive)
2,NCCc1ccccc1 [Phenylethylamine],0 (inactive)
3,NCCc1ccc(O)cc1 [Tyramine],0 (inactive)

# Same assay, conditions: nutrient role: sole nitrogen source (pyruvate carbon); incubation: 48 h, 37 °C
row,SMILES,DuctApe activity index
1,O=C1NC(=O)C(=O)C(=O)N1 [Alloxan],1.67 (inactive)
2,NCCc1ccccc1 [b-Phenylethylamine],0 (inactive)
3,CCN [Ethylamine],0 (inactive)
4,CN [Methylamine],0 (inactive)
5,NCCc1ccc(O)cc1 [Tyramine],0 (inactive)

# Same assay, conditions: nutrient role: sole phosphorus source (pyruvate carbon); incubation: 48 h, 37 °C
row,SMILES,DuctApe activity index
1,OP(O)(=S)S [Dithiophosphate],8.67 (active)
2,OP(O)(O)=S [Thiophosphate],8.67 (active)
3,CCOP(=O)(OCC)OCC [Triethyl Phosphate],0 (inactive)
4,CN(CC(=O)O)C(=N)NP(=O)(O)O [Phosphocreatine],8.67 (active)
5,O=PO [Hypophosphite],4 (active)
6,NCCP(=O)(O)O [2-Aminoethyl Phosphonic acid],8 (active)

# Same assay, conditions: nutrient role: sole sulfur source (pyruvate carbon); incubation: 48 h, 37 °C
row,SMILES,DuctApe activity index
1,OP(O)(=S)S [Dithiophosphate],7.67 (active)
2,OP(O)(O)=S [Thiophosphate],7 (active)
3,CCSCCC(N)C(=O)O (racemic) [DL-Ethionine],0 (inactive)
